Measurements as given in the supplement of paper PMC11634586.
Structures can show the parent of a compound that is named as a salt. Unmarked numbers belong to inactive results.

system: NCI-H1688; experiment: inhibition of cell viability relative to untreated control (fraction); higher = stronger growth inhibition, active = 0.5 or more; conditions: 30 µM; 24 h
Procedure, shortened: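 Compounds from a natural compound library (TargetMol) were tested at 30 µM on NCI-H1688 small cell lung cancer cells for 24 h at 37°C under 5% CO2. Cell Counting Kit-8 absorbance at 450 nm, read in triplicate, gave the viability. The values express inhibition of cell viability as a fraction relative to untreated cells.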

Compound	inhibition of cell viability
O=c1[nH]cnc2c1ncn2[C@@H]1O[C@H](CO)[C@@H](O)[C@H]1O [Inosine]	0.0115
CC(C)=CCC[C@](C)(O)[C@H]1CC[C@]2(C)[C@@H]1[C@H](O)C[C@@H]1[C@@]3(C)CC[C@H](O)C(C)(C)[C@@H]3[C@@H](O)C[C@]12C [Protopanaxatriol]	-0.051
C=CC1=C(C)c2cc3[nH]c(cc4nc(cc5[nH]c(cc1n2)c(C)c5CCC(=O)O)C(CCC(=O)O)=C4C)c(C)c3C=C [Protoporphyrin IX]	0.863 (active)
COc1c(O)cc2c(c1O)[C@@H]1O[C@H](CO)[C@@H](O)[C@H](O)[C@H]1OC2=O [Bengenin]	0.0368
COc1ccc2ccc(=O)oc2c1CC=C(C)C [Osthole]	0.166
O=c1oc2ccccc2c(O)c1Cc1c(O)c2ccccc2oc1=O [Dicumarol]	0.308
CNC[C@@H](O)c1ccc(O)c(O)c1 [L-Adrenaline]	0.0228
NC(=O)NCCC[C@H](N)C(=O)O [Citrulline]	-0.126
COc1c2ccoc2cc2oc(=O)ccc12 [Bergapten]	0.298
O=C(CCc1ccc(O)cc1)c1c(O)cc(O)cc1O[C@@H]1O[C@H](CO)[C@@H](O)[C@H](O)[C@H]1O [Phlorizin]	-0.0544
CO[C@H]1C[C@H](O[C@H]2[C@H](C)O[C@@H](O[C@@H]3/C(C)=C/C[C@@H]4C[C@@H](C[C@]5(C=C[C@H](C)[C@@H](C6CCCCC6)O5)O4)OC(=O)[C@@H]4C=C(C)[C@@H](O)[C@H]5OC/C(=C\C=C\[C@@H]3C)[C@]54O)C[C@@H]2OC)O[C@@H](C)[C@@H]1O [Doramectin]	0.993 (active)
C=C(C)[C@H]1CC=C(C)C(=O)C1 [(S)-(+)-Carvone]	0.248
C[C@]12CC[C@@H]3c4ccc(O)cc4CC[C@H]3[C@@H]1C[C@@H](O)[C@@H]2O [Estriol]	0.0233
OC[C@@H](O)[C@@H](O)[C@H](O)[C@H](O)CO [D-Mannitol]	-0.179
CC[C@H](/C=C/[C@@H](C)[C@H]1CC[C@H]2[C@@H]3CC=C4C[C@@H](O)CC[C@]4(C)[C@H]3CC[C@]12C)C(C)C [Stigmasterol]	-0.0217
C=C(C)[C@@H]1CC=C(CO)CC1 [Perillyl alcohol]	0.195
C[C@@H]1O[C@@H](O[C@H]2[C@H](O[C@H]3CC[C@@]4(C)[C@@H](CC[C@]5(C)[C@@H]4CC=C4[C@@H]6CC(C)(C)CC[C@]6(C(=O)O)CC[C@]45C)[C@]3(C)CO)OC[C@H](O)[C@@H]2O)[C@H](O)[C@H](O)[C@H]1O [Alpha-Hederin]	0.999 (active)
CC(C)[C@@H](C)/C=C/[C@@H](C)[C@H]1CC[C@H]2C3=CC=C4C[C@@H](O)CC[C@]4(C)[C@H]3CC[C@]12C [Ergosterol]	-0.172
NC(=O)CC[C@H](N)C(=O)O [L-Glutamine]	-0.0181

Compound	inhibition of cell viability
COc1ccc(CC(=O)O)cc1OC [Homoveratrumic acid]	0.0253
CC1(C)CC[C@]2(C(=O)O[C@@H]3O[C@H](CO[C@@H]4O[C@H](CO)[C@@H](O)[C@H](O)[C@H]4O)[C@@H](O)[C@H](O)[C@H]3O)CC[C@]3(C)C(=CC[C@@H]4[C@@]5(C)CC[C@H](O[C@@H]6OC[C@H](O)[C@H](O)[C@H]6O)[C@@](C)(CO)[C@@H]5CC[C@]43C)[C@@H]2C1 [Asperosaponin Ⅵ]	0.0344
O=c1c2ccccc2nc2n1CCc1c-2[nH]c2ccccc12 [Rutaecarpine]	-0.128
NC[C@H]1O[C@H](O[C@H]2[C@H](O)[C@@H](O[C@H]3O[C@H](CO)[C@@H](O)[C@H](N)[C@H]3O)[C@H](N)C[C@@H]2N)[C@H](N)C[C@@H]1O [Tobramycin]	-0.0866
CC[C@H](CC[C@@H](C)[C@H]1CC[C@H]2[C@@H]3CC=C4C[C@@H](O)CC[C@]4(C)[C@H]3CC[C@]12C)C(C)C [Beta-Sitosterol]	0.185
N[C@@H](Cc1c[nH]c2ccc(O)cc12)C(=O)O [5-hydroxytryptophan (5-HTP)]	-0.0946
Cc1cc2nc3c(=O)[nH]c(=O)nc-3n(C[C@H](O)[C@H](O)[C@H](O)CO)c2cc1C [Riboflavin]	0.284
O=C(O)/C=C/c1ccc(O)c(O)c1 [Caffeic Acid]	-0.0219
CC1=CC(=O)c2ccccc2C1=O [Menadione]	0.979 (active)
CC[C@H](C)C(=O)O[C@H]1C[C@@H](C)C=C2C=C[C@H](C)[C@H](CC[C@@H]3C[C@@H](O)CC(=O)O3)[C@H]21 [Lovastatin]	0.836 (active)
CC1=C(C/C=C(\C)CCC[C@H](C)CCC[C@H](C)CCCC(C)C)C(=O)c2ccccc2C1=O [Vitamin K1]	-0.199
CC(C)=CCC[C@](C)(O)[C@H]1CC[C@]2(C)[C@@H]1[C@H](O)C[C@@H]1[C@@]3(C)CC[C@H](O)C(C)(C)[C@@H]3CC[C@]12C [(20S)-Protopanaxadiol]	-0.0275
C[C@@H]1O[C@@H](Oc2c(-c3cc(O)c(O)c(O)c3)oc3cc(O)cc(O)c3c2=O)[C@H](O)[C@H](O)[C@H]1O [Myricetrin]	-0.141
O=P(O)(O)O[C@H]1[C@H](OP(=O)(O)O)[C@@H](OP(=O)(O)O)[C@H](OP(=O)(O)O)[C@@H](OP(=O)(O)O)[C@H]1OP(=O)(O)O [Phytic acid]	-0.0495
COc1c2occc2c(OC)c2c(=O)cc(C)oc12 [Khellin]	0.168
C/C=C(/C)C(=O)OC(C)(C)[C@@H]1Cc2c(ccc3ccc(=O)oc23)O1 [Columbianadin]	0.338
Cc1ncc(CO)c(CO)c1O [Pyridoxine hydrochloride]	0.171
C[C@H]1[C@H](C)CC[C@]2(C(=O)O[C@@H]3O[C@H](CO[C@@H]4O[C@H](CO)[C@@H](O[C@@H]5O[C@H](C)[C@H](O)[C@@H](O)[C@H]5O)[C@H](O)[C@H]4O)[C@@H](O)[C@H](O)[C@H]3O)CC[C@]3(C)C(=CC[C@@H]4[C@@]5(C)C[C@@H](O)[C@H](O)[C@@](C)(CO)[C@@H]5CC[C@]43C)[C@H]12 [Asiaticoside]	0.145
